{"source": "PubChem BioAssay (Tox21)", "note": "Inconclusive results are not listed. The source made the active and inactive calls. The call rests on the fitted dose curve; in most records, active means well fitted cell-killing curve with a large enough effect in the repeat runs; inconclusive means weak or mixed curves, or effect the other way; inactive means no such curve, though single readings can be large or run the other way. Residues, ends and D or L forms follow the SMILES beside them."}
{"assay": "qHTS assay for small molecule activators of the heat shock response signaling pathway - cell viability counter screen (AID 743209); further: nearly all actives have a fitted effect of over 50% in size", "settings": "HSE-bla HeLa viability, CellTiter-Glo luminescence, 5 h; series mostly up to 62.6 µM", "from_the_text": "U.S. Tox21 Program National Center for Advancing Translational Sciences [NCATS] NIH Chemical Genomics Center [NCGC] U.S. Environmental Protection Agency [EPA] National Institutes of Environmental Health Sciences [NIEHS] National Toxicology Program [NTP] U.S. Food and Drug Administration [FDA] Tox21 Assay Overview: Various chemicals, environmental and physiological stress conditions may lead to the activation of heat shock response/ unfolded protein response (HSR/UPR). There are three heat shock transcription factors (HSFs) (HSF-1, -2, and -4) mediating transcriptional regulation of the human HSR. To identify the compounds that activate HSR signaling, HSE-bla HeLa cell line (Invitrogen, Carlsbad, CA, USA) containing a beta-lactamase reporter gene under the control of the heat shock response elements was used to screen Tox21 10K compound library. The cytotoxicity of the Tox21 compound library against the HSE-bla HeLa cell line was tested in parallel by measuring the cell viability using CellTiter-Glo assay (Promega, Madison, WI) in the same wells.\nTox21 Assay Protocol Summary: The CellSensor HSE-bla HeLa cells (Invitrogen, Carlsbad, CA, USA) were dispensed at 1500 cells/6uL/well into 1536-well black wall/clear bottom plates using a Multidrop combi (Thermo Fisher Scientific, Waltham, MA) dispenser. After the assay plates were incubated at 37 C and 5% CO2 overnight, 23 nL of compounds dissolved in DMSO, positive controls or DMSO only was transferred to the assay plate by a Pintool station (Kalypsys, San Diego, CA). The plates were incubated at 37 C for 5 h. After 1 uL of LiveBLAzerTM B/G FRET substrate was added using a Flying Reagent Dispenser (FRD, Beckman Coulter, Indianapolis, IN, USA), the plates were incubated at room temperature for 2.5 h, and fluorescence intensity was measured by an Envision plate reader (PerkinElmer, Shelton, CT). For cell viability readout that measures cytotoxicity, 3 ul/well of CellTiter-Glo reagent was added into the assay plates using a FRD. After 30 min incubation at room temperature, the luminescence intensity in the plates was measured using a ViewLux (PerkinElmer) plate reader."}
{"smiles": "CCCN(CCC)S(=O)(=O)c1ccc(C(=O)O)cc1", "outcome": "inactive"}
{"smiles": "NNC(=O)c1ccncc1", "outcome": "inactive"}
{"smiles": "NC(=O)NC1NC(=O)NC1=O", "note": "(stereo not given)", "outcome": "inactive"}
{"smiles": "O=C(O)c1[nH]n(-c2ccc(S(=O)(=O)O)cc2)c(=O)c1N=Nc1ccc(S(=O)(=O)O)cc1", "outcome": "inactive"}
{"smiles": "O=c1cc[nH]c(=S)[nH]1", "outcome": "inactive"}
{"smiles": "O=C(O)CCCCCCCC(=O)O", "outcome": "inactive"}
{"smiles": "O=NO", "outcome": "inactive"}
{"smiles": "O=C(O)c1cc(N=Nc2ccc(S(=O)(=O)Nc3ccccn3)cc2)ccc1O", "outcome": "inactive"}
{"smiles": "O=C(O)CS", "outcome": "inactive"}
{"smiles": "OCCc1ccccc1", "outcome": "inactive"}
{"smiles": "CCCC(CCC)C(=O)O", "outcome": "inactive"}
{"smiles": "CC1(C)[C@@H]2CC[C@@]1(C)C(=O)C2", "outcome": "inactive"}
{"smiles": "O=C(O)/C=C\\C(=O)O", "outcome": "inactive"}
{"smiles": "O=C(c1ccccc1)C(O)c1ccccc1", "note": "(stereo not given)", "outcome": "inactive"}
{"smiles": "CC(C)(Oc1ccc(C2CC2(Cl)Cl)cc1)C(=O)O", "note": "(stereo not given)", "outcome": "inactive"}
{"smiles": "CC(=O)NS(=O)(=O)c1ccc(N)cc1", "outcome": "inactive"}
{"smiles": "O=S(=O)(O)NC1CCCCC1", "outcome": "inactive"}
{"smiles": "Cc1ccc(C)c(OCCCC(C)(C)C(=O)O)c1", "outcome": "inactive"}
{"smiles": "CNC[C@H](O)c1cccc(O)c1", "outcome": "inactive"}
{"smiles": "NC(N)=O", "outcome": "inactive"}
{"smiles": "O=C(O)c1cccc([N+](=O)[O-])c1", "outcome": "inactive"}
{"smiles": "O=C(O)CCC(=O)O", "outcome": "inactive"}
{"smiles": "Cc1ccc(S(=O)(=O)NC(=O)NN2CCCCCC2)cc1", "outcome": "inactive"}
{"smiles": "Nc1ccc(S(=O)(=O)Nc2nccs2)cc1", "outcome": "inactive"}
{"smiles": "COc1c2occc2cc2ccc(=O)oc12", "outcome": "inactive"}
{"smiles": "Cc1ccccc1C(OCCN(C)C)c1ccccc1", "note": "(stereo not given)", "outcome": "inactive"}
{"smiles": "O=S(=O)(O)c1ccc2cc(O)ccc2c1", "outcome": "inactive"}
{"smiles": "Cn1c(=O)c2[nH]cnc2n(C)c1=O", "outcome": "inactive"}
{"smiles": "NC(=O)c1ccccc1O", "outcome": "inactive"}
{"smiles": "Nc1ccc(O)c(C(=O)O)c1", "outcome": "inactive"}
{"smiles": "CC(O)C(=O)O", "note": "(stereo not given)", "outcome": "inactive"}
{"smiles": "O=C1CN(/N=C/c2ccc([N+](=O)[O-])o2)C(=O)N1", "outcome": "inactive"}
{"smiles": "COC(=O)[C@H](Cc1ccccc1)NC(=O)[C@@H](N)CC(=O)O", "note": "(H-Asp-Phe-OMe)", "outcome": "inactive"}
{"smiles": "NC(N)=NC(=O)c1nc(Cl)c(N)nc1N", "outcome": "inactive"}
{"smiles": "NC(=O)c1cnccn1", "outcome": "inactive"}
{"smiles": "CC(=O)OCC(COC(C)=O)OC(C)=O", "outcome": "inactive"}
{"smiles": "Cc1noc(NS(=O)(=O)c2ccc(N)cc2)c1C", "outcome": "inactive"}
{"smiles": "Cc1ccc(O)cc1", "outcome": "inactive"}
{"smiles": "CCCC(O)C(CC)CO", "note": "(stereo not given)", "outcome": "inactive"}
{"smiles": "COc1ccc2[nH]cc(CCNC(C)=O)c2c1", "outcome": "inactive"}
